Source: the supplement of paper PMC11732987, “Enantioselective OTUD7B fragment discovery through chemoproteomics screening and high-throughput optimisation” (Communications Chemistry, 2025)

Assays:
Test in all cases: log2 ratio of Biotin-Ahx-Ub-VS probe labelling (fragment/DMSO); higher = less target engagement (more negative = stronger competition), active = hit call of the paper (q ≤ 0.05, log2 ratio ≤ -1)
Settings in all cases: compound concentration: 200 uM; treatment time: 3 h
[1] = molecular target: USP9X (UniProt Q93008)
Method in brief: (§1)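 Labelled DUBs from HEK293T lysate were NeutrAvidin-enriched, digested with LysC and trypsin, and run by diaPASEF LC-MS/MS. Before that, each 495 µg sample in Tris/CHAPS/IGEPAL buffer with protease inhibitors was treated in triplicate with fragment at 200 µM or vehicle for 3 h, then with Biotin-Ahx-Ub-VS at 0.5 µM final for 1 h. Values are average log2 ratios of fragment over vehicle by unpaired t-test, based on global-median-normalised Spectronaut label-free quantities from proteins with ≥2 unique peptides.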

[2] = molecular target: UniProt O00487
UniProt O00487, sequence (O00487 whole entry): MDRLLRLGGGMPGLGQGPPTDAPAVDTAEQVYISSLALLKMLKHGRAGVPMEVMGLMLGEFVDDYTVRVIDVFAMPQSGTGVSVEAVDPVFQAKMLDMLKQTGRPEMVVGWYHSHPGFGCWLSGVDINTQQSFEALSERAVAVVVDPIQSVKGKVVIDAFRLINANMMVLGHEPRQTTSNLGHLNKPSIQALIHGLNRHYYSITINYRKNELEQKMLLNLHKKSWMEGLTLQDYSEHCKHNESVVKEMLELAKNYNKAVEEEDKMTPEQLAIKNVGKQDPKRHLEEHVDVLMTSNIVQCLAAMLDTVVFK
Method in brief: as §1

[3] = molecular target: UniProt O00507
UniProt O00507, sequence (O00507 whole entry): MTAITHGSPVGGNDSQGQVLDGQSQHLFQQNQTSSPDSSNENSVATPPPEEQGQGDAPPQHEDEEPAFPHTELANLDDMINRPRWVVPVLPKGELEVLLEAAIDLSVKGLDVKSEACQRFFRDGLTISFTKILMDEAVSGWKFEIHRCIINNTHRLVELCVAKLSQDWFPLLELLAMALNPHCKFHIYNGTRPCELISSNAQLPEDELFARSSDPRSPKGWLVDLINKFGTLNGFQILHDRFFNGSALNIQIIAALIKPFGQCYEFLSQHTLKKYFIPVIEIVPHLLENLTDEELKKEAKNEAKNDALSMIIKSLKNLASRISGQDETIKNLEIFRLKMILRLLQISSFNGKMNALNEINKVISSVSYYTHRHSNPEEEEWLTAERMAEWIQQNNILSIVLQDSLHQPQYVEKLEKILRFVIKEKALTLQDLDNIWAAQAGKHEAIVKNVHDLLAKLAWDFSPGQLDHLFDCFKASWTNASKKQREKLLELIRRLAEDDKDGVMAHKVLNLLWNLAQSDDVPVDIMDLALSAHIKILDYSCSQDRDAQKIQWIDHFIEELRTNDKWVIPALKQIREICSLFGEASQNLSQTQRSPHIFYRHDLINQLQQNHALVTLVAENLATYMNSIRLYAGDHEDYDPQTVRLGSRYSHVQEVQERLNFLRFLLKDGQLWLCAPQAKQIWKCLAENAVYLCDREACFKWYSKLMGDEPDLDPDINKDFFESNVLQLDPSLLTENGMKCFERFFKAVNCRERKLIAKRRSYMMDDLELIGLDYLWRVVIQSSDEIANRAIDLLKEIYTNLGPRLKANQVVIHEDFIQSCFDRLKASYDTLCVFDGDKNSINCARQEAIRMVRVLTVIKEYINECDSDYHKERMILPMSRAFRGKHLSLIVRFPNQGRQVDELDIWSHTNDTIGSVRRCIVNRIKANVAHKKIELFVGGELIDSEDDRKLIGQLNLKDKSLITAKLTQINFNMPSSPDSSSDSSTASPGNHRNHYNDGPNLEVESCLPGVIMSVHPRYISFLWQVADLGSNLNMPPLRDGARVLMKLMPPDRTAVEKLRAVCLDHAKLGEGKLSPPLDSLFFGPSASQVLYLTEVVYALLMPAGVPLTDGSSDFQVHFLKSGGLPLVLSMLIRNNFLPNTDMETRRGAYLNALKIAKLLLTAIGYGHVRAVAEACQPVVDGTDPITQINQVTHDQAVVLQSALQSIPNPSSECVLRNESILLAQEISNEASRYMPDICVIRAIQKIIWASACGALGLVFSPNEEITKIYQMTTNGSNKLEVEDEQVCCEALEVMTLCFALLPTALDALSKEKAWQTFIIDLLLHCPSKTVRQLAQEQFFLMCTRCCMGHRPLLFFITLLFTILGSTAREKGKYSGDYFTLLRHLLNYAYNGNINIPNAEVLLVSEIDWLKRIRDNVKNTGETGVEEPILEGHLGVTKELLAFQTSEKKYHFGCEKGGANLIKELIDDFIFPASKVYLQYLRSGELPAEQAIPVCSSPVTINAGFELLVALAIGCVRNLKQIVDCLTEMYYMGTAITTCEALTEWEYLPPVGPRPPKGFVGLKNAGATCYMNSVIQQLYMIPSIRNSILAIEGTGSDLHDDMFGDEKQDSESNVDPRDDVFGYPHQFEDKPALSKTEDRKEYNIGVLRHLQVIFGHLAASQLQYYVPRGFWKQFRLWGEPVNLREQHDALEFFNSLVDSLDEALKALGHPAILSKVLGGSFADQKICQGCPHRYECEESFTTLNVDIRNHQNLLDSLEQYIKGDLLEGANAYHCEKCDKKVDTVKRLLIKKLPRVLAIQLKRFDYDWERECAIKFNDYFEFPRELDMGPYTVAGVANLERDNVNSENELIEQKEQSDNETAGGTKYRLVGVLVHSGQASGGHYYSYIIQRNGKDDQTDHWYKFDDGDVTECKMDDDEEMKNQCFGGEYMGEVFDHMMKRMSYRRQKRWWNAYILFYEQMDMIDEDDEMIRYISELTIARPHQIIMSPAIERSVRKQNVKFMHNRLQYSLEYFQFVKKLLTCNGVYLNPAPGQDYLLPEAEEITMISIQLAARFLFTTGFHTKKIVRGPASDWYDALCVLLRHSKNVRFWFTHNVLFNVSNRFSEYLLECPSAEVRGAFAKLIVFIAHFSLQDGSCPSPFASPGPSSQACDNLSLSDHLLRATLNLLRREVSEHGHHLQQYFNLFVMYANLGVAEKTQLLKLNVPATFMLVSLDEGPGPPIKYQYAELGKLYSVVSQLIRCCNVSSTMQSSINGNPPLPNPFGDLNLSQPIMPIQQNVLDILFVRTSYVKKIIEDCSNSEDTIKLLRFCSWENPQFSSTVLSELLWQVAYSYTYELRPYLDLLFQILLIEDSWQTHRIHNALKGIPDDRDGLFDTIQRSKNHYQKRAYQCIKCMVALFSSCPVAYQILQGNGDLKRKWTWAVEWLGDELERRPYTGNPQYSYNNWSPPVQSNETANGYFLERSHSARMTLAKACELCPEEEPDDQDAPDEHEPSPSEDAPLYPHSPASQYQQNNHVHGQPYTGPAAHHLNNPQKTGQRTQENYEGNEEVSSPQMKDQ
Method in brief: as §1

[4] = molecular target: UniProt P51784
UniProt P51784, sequence (P51784 whole entry): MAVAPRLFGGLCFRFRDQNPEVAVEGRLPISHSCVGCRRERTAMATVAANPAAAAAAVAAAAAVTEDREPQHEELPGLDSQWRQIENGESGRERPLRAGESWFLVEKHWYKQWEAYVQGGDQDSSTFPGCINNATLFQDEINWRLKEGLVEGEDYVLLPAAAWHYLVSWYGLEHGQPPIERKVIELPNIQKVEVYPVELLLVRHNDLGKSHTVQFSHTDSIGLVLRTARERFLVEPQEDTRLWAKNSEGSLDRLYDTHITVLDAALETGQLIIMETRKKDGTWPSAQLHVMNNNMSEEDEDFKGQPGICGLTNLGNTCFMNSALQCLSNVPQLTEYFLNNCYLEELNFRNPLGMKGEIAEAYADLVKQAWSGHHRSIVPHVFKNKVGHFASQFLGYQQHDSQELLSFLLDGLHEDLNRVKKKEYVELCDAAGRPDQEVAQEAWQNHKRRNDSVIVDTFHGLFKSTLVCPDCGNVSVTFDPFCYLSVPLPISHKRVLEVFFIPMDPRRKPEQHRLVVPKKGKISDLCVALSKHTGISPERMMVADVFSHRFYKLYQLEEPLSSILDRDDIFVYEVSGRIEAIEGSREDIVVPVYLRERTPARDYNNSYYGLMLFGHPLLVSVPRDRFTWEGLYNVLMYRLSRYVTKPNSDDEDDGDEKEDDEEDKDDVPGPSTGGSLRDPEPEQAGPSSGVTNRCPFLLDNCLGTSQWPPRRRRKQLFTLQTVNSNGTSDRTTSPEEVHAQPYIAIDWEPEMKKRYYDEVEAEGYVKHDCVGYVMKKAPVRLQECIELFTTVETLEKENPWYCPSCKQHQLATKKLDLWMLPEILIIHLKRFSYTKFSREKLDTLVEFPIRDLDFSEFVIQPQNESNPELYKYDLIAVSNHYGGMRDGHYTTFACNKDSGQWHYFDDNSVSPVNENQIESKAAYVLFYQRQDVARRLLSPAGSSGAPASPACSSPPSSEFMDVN
Method in brief: as §1

[5] = molecular target: T1, UniProt Q5T2D3
T1 sequence (whole entry): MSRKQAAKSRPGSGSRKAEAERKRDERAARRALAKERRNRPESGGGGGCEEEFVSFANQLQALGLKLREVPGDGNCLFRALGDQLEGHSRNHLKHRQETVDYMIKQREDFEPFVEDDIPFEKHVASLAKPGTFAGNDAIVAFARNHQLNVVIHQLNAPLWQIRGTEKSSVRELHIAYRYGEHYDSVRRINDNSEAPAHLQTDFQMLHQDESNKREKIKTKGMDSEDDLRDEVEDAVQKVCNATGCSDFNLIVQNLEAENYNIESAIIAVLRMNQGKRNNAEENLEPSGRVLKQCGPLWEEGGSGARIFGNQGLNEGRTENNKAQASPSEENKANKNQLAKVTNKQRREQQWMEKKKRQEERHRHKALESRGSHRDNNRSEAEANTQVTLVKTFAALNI
Method in brief: as §1

[6] = molecular target: T2, UniProt Q8TE49
T2 sequence (whole entry): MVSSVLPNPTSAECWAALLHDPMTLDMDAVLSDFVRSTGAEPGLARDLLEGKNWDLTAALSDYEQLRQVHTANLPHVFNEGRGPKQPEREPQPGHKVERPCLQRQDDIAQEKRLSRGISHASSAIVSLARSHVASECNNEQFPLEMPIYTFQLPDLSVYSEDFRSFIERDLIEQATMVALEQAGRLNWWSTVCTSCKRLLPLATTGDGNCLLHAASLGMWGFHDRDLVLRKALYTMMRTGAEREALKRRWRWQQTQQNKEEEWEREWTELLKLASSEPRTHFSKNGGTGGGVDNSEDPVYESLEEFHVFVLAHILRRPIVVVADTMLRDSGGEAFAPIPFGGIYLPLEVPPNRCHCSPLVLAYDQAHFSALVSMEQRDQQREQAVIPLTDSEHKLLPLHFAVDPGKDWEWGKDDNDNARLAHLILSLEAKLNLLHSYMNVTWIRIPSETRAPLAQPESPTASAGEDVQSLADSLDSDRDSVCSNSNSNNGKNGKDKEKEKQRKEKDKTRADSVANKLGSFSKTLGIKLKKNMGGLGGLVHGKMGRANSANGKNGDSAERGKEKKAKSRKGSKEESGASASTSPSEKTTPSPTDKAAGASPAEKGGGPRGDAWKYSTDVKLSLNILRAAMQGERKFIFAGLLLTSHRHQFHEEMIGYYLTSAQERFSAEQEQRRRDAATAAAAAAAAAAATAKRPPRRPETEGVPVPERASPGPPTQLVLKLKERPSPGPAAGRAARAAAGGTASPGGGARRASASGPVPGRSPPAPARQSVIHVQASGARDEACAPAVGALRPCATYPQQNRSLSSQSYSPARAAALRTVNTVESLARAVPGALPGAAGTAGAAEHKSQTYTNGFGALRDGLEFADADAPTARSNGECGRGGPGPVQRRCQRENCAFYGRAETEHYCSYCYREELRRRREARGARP
Method in brief: as §1

[7] = molecular target: T3, UniProt Q9P2H5
T3 sequence (whole entry): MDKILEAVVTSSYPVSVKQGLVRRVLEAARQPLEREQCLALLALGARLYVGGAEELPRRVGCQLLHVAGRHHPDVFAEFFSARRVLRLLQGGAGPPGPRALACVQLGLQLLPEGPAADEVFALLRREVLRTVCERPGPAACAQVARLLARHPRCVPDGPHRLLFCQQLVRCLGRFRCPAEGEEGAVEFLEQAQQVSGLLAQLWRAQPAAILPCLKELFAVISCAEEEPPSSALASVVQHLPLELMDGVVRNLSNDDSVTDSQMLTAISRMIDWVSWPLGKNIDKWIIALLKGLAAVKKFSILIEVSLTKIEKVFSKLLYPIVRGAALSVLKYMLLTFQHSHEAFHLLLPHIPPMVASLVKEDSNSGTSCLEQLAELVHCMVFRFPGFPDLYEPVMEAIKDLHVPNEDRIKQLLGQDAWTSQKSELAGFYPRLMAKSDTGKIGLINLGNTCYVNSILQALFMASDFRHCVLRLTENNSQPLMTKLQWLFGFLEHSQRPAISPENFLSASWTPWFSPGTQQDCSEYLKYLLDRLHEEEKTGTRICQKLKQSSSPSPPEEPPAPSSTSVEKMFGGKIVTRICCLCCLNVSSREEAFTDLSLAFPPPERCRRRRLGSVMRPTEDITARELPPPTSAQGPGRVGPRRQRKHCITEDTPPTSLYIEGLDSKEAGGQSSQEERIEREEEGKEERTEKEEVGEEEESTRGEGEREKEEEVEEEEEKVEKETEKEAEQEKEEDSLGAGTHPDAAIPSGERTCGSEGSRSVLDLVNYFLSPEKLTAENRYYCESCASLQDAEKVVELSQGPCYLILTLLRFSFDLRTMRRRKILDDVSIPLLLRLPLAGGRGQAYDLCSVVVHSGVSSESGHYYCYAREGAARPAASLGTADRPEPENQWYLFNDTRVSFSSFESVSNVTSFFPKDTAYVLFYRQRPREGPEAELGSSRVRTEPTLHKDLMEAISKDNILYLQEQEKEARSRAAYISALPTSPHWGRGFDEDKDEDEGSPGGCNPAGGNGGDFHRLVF
Method in brief: as §1

[8] = molecular target: T4, UniProt Q9UGI0
T4 sequence (whole entry): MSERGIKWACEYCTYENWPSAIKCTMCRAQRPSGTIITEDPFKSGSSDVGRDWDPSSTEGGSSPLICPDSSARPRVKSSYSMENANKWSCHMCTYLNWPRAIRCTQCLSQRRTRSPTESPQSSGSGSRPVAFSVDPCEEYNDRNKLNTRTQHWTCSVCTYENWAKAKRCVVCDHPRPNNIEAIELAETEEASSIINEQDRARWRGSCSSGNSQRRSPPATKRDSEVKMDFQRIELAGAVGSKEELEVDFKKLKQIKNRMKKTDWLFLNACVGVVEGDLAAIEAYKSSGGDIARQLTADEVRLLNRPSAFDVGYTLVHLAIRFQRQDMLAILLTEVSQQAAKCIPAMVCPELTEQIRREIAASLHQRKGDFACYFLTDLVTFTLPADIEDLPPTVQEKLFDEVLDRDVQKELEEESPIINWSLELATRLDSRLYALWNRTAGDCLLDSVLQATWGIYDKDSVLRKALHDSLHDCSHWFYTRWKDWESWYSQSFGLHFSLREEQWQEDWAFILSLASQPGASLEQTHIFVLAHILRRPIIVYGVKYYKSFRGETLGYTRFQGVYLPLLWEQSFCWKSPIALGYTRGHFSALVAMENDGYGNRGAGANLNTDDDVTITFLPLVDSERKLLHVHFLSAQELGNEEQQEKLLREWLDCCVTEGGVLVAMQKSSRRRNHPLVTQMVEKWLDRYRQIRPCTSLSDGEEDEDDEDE
Method in brief: as §1

[9] = molecular target: T5, YOD1 (UniProt Q5VVQ6)
T5 sequence (whole entry): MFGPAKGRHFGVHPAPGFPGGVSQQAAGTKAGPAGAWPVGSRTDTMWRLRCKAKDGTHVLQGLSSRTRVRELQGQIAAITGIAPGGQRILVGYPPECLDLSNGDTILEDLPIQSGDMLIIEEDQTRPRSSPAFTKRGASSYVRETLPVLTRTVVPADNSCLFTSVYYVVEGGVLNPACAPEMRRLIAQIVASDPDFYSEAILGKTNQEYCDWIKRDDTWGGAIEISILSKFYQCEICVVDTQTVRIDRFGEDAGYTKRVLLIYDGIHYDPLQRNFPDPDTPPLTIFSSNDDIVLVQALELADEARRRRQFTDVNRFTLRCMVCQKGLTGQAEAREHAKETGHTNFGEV
Method in brief: as §1

Measured: log2 ratio of Biotin-Ahx-Ub-VS probe labelling

Cc1noc(C)c1CNC(=O)CCl
active: [6] -1.28 | [8] -1.01
inactive: [1] -0.717 | [2] -0.395 | [3] -0.346 | [4] -0.582 | [5] -0.715 | [7] -0.835 | [9] -0.752
